PubChem BioAssay (NCATS)
Results filed as inconclusive are left out. Active and inactive are the calls of the source. Unless noted, the call rests on the fitted dose curve; in most records, active means well fitted curve in the direction sought with a large enough effect; inconclusive means small, poorly fitted or top-dose-only effect, or another doubt; inactive means no such curve, though single readings can be large; an effect the other way counts as inactive or inconclusive.

How the values were obtained:
[1] = qHTS for Inhibitors of Plasmodium falciparum (DD2) proliferation (AID 504314);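 further: parasite DNA measured by SYBR Green fluorescence after red cell lysis; plate controls were DMSO vehicle for no effect and artemisinin wells for full effect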
In short: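 SYBR Green DNA-fluorescence growth assay: infected RBCs at 0.3% parasitemia, 2.5% hematocrit, 72 h compound exposure, 37C, 5% CO2; overnight lysis with dye at RT; normalized to 0.29 uM artemisinin and vehicle.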

[2] = qHTS for Inhibitors of Plasmodium falciparum (GB4) proliferation (AID 504315);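 further: 0% = DMSO vehicle and -100% = 0.29 µM artemisinin control; nearly all actives have a fitted effect of over 50% in size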
In short: (§1)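 Parasite growth measured as SYBR Green DNA fluorescence (ex 485, em 535 nm) after overnight lysis following 72 h culture at 37 °C, 0.3% parasitemia, 2.5% hematocrit. Values normalized against DMSO and 0.29 uM artemisinin controls, with plate-stack correction.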

[3] = qHTS for Inhibitors of Plasmodium falciparum (7G8) proliferation (AID 504316);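 further: series mostly up to about 6.7 µM; 0% = DMSO vehicle and -100% = 0.29 µM artemisinin full kill; nearly all actives have a fitted effect of over 65% in size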
In short: as §1

[4] = qHTS for Inhibitors of Plasmodium falciparum (HB3) proliferation (AID 504318);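 further: 0% = DMSO vehicle and -100% = artemisinin control; nearly all actives have a fitted effect of over 60% in size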
In short: as §1

[5] = qHTS for Inhibitors of Plasmodium falciparum (CP250) proliferation (AID 504320);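 further: plate controls were DMSO vehicle for no effect and 0.29 µM artemisinin control for full effect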
In short: as §1

[6] = target: Atrial natriuretic peptide receptor 1 (Homo sapiens) (UniProt P16066); assay: Natriuretic polypeptide receptor (hNpr1) antagonism - Pilot CMLD screen (AID 1347052; calls by dose curve;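 further: HEK293 cells with hNpr1 stimulated by hNppA peptide at 0.1 nM; cGMP level read as GloSensor luciferase luminescence after agonist stimulation; series mostly up to about 9.2 µM; on the % scale 0 is the no-effect control and ±100 the full control effect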)
Sequence of Atrial natriuretic peptide receptor 1 (Homo sapiens) (P16066 whole entry, looked up): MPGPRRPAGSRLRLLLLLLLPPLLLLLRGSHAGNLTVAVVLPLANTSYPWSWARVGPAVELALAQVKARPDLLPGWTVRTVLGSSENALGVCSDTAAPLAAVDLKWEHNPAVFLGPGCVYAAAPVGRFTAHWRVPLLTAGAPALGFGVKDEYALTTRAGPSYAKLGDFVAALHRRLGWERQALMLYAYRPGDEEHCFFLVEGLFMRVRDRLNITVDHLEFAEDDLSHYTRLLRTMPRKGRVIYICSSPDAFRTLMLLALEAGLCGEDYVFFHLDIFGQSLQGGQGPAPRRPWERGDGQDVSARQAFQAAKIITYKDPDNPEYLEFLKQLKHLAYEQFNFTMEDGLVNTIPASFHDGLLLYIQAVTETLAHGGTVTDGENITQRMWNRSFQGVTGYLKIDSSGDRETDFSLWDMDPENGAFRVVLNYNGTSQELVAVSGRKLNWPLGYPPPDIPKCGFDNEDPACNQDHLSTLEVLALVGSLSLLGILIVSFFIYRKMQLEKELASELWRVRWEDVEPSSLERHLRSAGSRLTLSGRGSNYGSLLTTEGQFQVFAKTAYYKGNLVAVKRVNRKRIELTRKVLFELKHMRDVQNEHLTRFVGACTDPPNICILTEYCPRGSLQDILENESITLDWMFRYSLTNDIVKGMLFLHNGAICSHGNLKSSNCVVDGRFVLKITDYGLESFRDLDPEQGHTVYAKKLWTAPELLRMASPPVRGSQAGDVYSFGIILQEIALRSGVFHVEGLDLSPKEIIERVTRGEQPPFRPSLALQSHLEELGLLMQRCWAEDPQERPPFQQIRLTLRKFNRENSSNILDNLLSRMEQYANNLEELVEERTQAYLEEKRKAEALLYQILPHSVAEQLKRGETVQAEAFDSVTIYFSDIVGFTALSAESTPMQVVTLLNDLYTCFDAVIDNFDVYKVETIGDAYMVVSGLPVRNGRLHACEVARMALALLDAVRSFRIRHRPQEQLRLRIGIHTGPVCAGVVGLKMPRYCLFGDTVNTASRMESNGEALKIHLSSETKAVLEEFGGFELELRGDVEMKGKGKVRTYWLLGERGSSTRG

COC(=O)N[C@@H](c1cccc(F)c1)C(C(C)=O)C(=O)OC (stereo partly specified)
inactive: Potency [1] | Potency [2] | Potency [3] | Potency [4] | Potency [5] | Potency [6]

COc1ccc(C2=CC3=C(Br)C(=O)C(C)(OC(=O)c4ccc(Cl)nc4)C(=O)C3=CO2)cc1 (stereo unspecified)
inactive: Potency [1] | Potency [2] | Potency [3] | Potency [4] | Potency [5] | Potency [6]

CCOC(=O)[C@@]1([C@@H](NC(=O)OC)c2cccc(C)c2)CCCC1=O
inactive: Potency [1] | Potency [2] | Potency [3] | Potency [4] | Potency [5] | Potency [6]

COc1ccc(-c2nc(-c3ccccc3)oc2NC(C)c2ccccc2)cc1 (stereo unspecified)
inactive: Potency [1] | Potency [2] | Potency [3] | Potency [4] | Potency [5] | Potency [6]

CC(=O)OC[C@H]1O[C@H](CC=NO[C@@H](C)c2cc(-c3c(C)cc(C)cc3C)no2)C=C[C@@H]1OC(C)=O
inactive: Potency [1] | Potency [2] | Potency [3] | Potency [4] | Potency [5] | Potency [6]

COCCN1C(=NCC(C)C)NC(c2ccccc2)C(C(=O)OC)=C1C (stereo unspecified)
inactive: Potency [1] | Potency [2] | Potency [3] | Potency [4] | Potency [5] | Potency [6]

COC(=O)C1=C(C)N(CCC(C)O)C(=O)N(C(C)=O)C1c1ccccc1 (stereo unspecified)
inactive: Potency [1] | Potency [2] | Potency [3] | Potency [4] | Potency [5] | Potency [6]

CCN1C(=O)[C@H]2[C@H]3C(=CC[C@@H]2C1=O)C1(OCCCO1)[C@@H]1O[C@H]1[C@H]3O
inactive: Potency [1] | Potency [2] | Potency [3] | Potency [4] | Potency [5] | Potency [6]

COC(=O)CCCC1=CC2=CC(=O)C(C)(OC(=O)c3cccs3)C(=O)C2=CN1C1CCCC1 (stereo unspecified)
inactive: activity, negative = inhibition [1] -0.45% [at 1.12 µM] | Potency [2] | Potency [3] | Potency [4] | Potency [5] | Potency [6]

O=C1[C@@H]2[C@H]3[C@H](O)[C@H](O)CC(=NOC[C@@H](O)COCc4ccco4)[C@H]3CC[C@H]2C(=O)N1C[C@@H]1CCCO1
inactive: Potency [1] | Potency [2] | Potency [3] | Potency [4] | Potency [5] | Potency [6]

C[C@H]1Cc2c(-c3ccccc3)nc3c(c2CO1)CN(C(=O)c1cccnc1)CC3
inactive: Potency [1] | Potency [2] | Potency [3] | Potency [4] | Potency [5] | Potency [6]

CCOC(=O)OC[C@H]1O[C@H](c2cc(C)cc(C)c2)C=C[C@H]1OC(=O)OCC
inactive: Potency [1] | Potency [2] | Potency [3] | Potency [4] | Potency [5] | Potency [6]

COc1ccc(OC[C@@H]2CC3[C@@H](CC[C@@H](C)[C@H]3c3ccc(Br)cc3)C(=O)O2)cc1 (stereo partly specified)
inactive: Potency [1] | Potency [2] | Potency [3] | Potency [4] | Potency [5] | Potency [6]

CCN1C(=NCC(C)C)N[C@H](c2ccccc2)[C@H](C(=O)OC)[C@H]1C
inactive: Potency [1] | Potency [2] | Potency [3] | Potency [4] | Potency [5] | Potency [6]

CCCCCCC#C[C@@H]1C=C[C@H](OC(=O)OCC)[C@@H](COC(=O)OCC)O1
inactive: Potency [1] | Potency [2] | Potency [3] | Potency [4] | Potency [5] | Potency [6]

C=CC1=C2C=C(C3CC3)N(C3CCCC3)C=C2C(=O)C(C)(OC(=O)c2ccco2)C1=O (stereo unspecified)
inactive: Potency [1] | Potency [2] | Potency [3] | Potency [4] | Potency [5] | Potency [6]

COC1=C[C@H](C(=O)NCCOC(C)=O)[C@H](C)[C@@H](c2ccccc2)CC1=O
inactive: Potency [1] | Potency [2] | Potency [3] | Potency [4] | Potency [5] | Potency [6]

COC(=O)NC(C=Cc1ccccc1)C(C(C)=O)C(=O)OC (stereo unspecified)
inactive: Potency [1] | Potency [2] | Potency [3] | Potency [4] | Potency [5] | Potency [6]

COc1ccc(OC)c(-c2ccccc2C=NNS(=O)(=O)c2ccc(C)cc2)c1
inactive: Potency [1] | Potency [2] | Potency [3] | Potency [4] | Potency [5] | Potency [6]

CC(=O)C1=CN(CCC=Cc2ccccc2)C(=O)NC1c1ccccc1 (stereo unspecified)
inactive: Potency [1] | Potency [2] | Potency [3] | Potency [4] | Potency [5] | Potency [6]

C[C@@H]1C=CCCO[C@]12C(=O)N(CC1CC1)c1cccc(Br)c12
inactive: Potency [1] | Potency [2] | Potency [3] | Potency [4] | Potency [5] | Potency [6]

COc1cc(OC)c2c(c1)OC1Cc3cc(OC)c(OC)cc3C2O1 (stereo unspecified)
inactive: activity, negative = inhibition [1] -3.4% [at 1.12 µM] | Potency [2] | Potency [3] | Potency [4] | Potency [5] | Potency [6]

C#CCN1C(=O)[C@]2(OCCC=C[C@H]2C)c2ccccc21
inactive: Potency [1] | Potency [2] | Potency [3] | Potency [4] | Potency [5] | Potency [6]

Cc1ccc(S(=O)(=O)NC(CCc2ccccc2)CC(=O)C(C)(C)C)cc1 (stereo unspecified)
inactive: Potency [1] | Potency [2] | Potency [3] | Potency [4] | Potency [5] | Potency [6]

CCN(CC)CCCN=C1NC(c2cccc(C(F)(F)F)c2)C(C(=O)OC)=C(C)N1CC (stereo unspecified)
inactive: Potency [1] | Potency [2] | Potency [3] | Potency [4] | Potency [5] | Potency [6]

CCCCc1nc2c(c3c1C[C@H](C)OC3)CN(S(=O)(=O)c1ccc(NC(C)=O)cc1)CC2
inactive: Potency [1] | Potency [2] | Potency [3] | Potency [4] | Potency [5] | Potency [6]
